High-throughput results from PubChem BioAssay.
aSyn yeast inh – alpha-synuclein toxicity inhibition in yeast | Yeast expressing alpha-synuclein, growth rescue, BacTiter-Glo, 24 h | Potency, µM (highest dose often 46.1 µM), for the others: at the highest dose growth rescue (activation), actives largely listed as activators | 0.14% of 370,000 active | AID 652106; note: % of control where 0% means no effect; nearly all actives have a fitted effect of over 65% in size
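Readout is rescue of growth in alpha-synuclein-expressing yeast, so inhibitors of toxicity appear as activators. Growth after 24 hr at 30 deg C in galactose medium is quantified by luminescence.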
Abeta rescue – restores growth of yeast expressing A-beta42 peptide. yeast expressing A-beta42, growth rescue, OD600, 48 h; response scale: 0% DMSO, 100% iron-clioquinol control. Potency, µM (titrated, usually from 46.1 µM), actives largely listed as activators. 0.063% of 410,000 active. AID 1347071; note: nearly all actives have a fitted effect of over 55% in size
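Growth rescue measured by 600 nm absorbance after 48 h yeast culture at 30 C with compound. Values normalized between DMSO and an equimolar ferric chloride plus clioquinol control.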
FUS suppressor – FUS proteinopathy suppression in yeast; S. cerevisiae FUS-expressing, growth rescue, OD600, 24 h; Potency, µM (top dose mostly 76.6 µM), actives largely listed as activators; 0.24% of 390,000 active; AID 1347120;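 note: plate controls were DMSO vehicle for no effect and reference control for full effect; nearly all actives have a fitted effect of over 55% in size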
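Read-out: OD at 600 nm after 24hr at 30C, reporting rescue of FUS-induced yeast toxicity. Cells at OD 0.005 in galactose (2%) minimal medium; compounds tested in a dilution series; CP55940 titration from 92uM final as control.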
Mito fusion act – inhibitors of mitochondrial division or activators of mitochondrial fusion; Potency, µM (doses to about 46.1 µM), inactives show at the top dose growth rescue (activation), most hits filed as activators; S. cerevisiae fusion-defective mutant growth rescue, CellTiterGlo 48 h; 0.23% of 320,000 active; AID 485298; note: % of control where 0% means no effect; nearly all actives have a fitted effect of over 45% in size
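Growth-rescue viability read-out: after 48 h at the non-permissive 37C in glycerol/ethanol YPEG, yeast mitochondrial fusion mutants are measured by CellTiterGlo luminescence; compounds (23 nl pinned per well) restoring growth score as division inhibitors or fusion activators.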
TDP-43 yeast inh – TDP-43 toxicity inhibition in yeast; Potency, µM (series often up to 46.1 µM), for inactives: at the top dose growth rescue (activation), hits mostly activators; 1.8% of 410,000 active; TDP-43 expressing yeast growth rescue, BacTiter-Glo, 24 h; note: % of control where 0% means no effect; nearly all actives have a fitted effect of over 50% in size
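Yeast cells expressing TDP-43 under galactose induction are exposed to compounds for 24 hr at 30 deg C. BacTiter-Glo luminescence measures growth, so protective compounds score as activators.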
ERG Ets-DNA blk – inhibitors of human ERG Ets domain-DNA interaction; 0.028% of 370,000 active; Potency, µM (series often up to 76.9 µM), for the others: at the top dose FP activity, negative = inhibition, hits mostly inhibitors; fluorescence polarization, His-ERG Ets domain / labelled DNA; active = well fitted inhibition curve with a large enough effect in the polarisation, with a control signal flat; inconclusive = small, poorly fitted or top-dose-only effect, or effect the other way, or a change in a side signal; inactive = no such curve, though single readings can be large or run the other way; the % refers to the polarisation;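 note: polarization taken with two DNA probes labelled with fluorescein and Texas red; % of control where 0% means no effect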
Target sequence (P11308 whole entry, looked up, the tested form may be a part): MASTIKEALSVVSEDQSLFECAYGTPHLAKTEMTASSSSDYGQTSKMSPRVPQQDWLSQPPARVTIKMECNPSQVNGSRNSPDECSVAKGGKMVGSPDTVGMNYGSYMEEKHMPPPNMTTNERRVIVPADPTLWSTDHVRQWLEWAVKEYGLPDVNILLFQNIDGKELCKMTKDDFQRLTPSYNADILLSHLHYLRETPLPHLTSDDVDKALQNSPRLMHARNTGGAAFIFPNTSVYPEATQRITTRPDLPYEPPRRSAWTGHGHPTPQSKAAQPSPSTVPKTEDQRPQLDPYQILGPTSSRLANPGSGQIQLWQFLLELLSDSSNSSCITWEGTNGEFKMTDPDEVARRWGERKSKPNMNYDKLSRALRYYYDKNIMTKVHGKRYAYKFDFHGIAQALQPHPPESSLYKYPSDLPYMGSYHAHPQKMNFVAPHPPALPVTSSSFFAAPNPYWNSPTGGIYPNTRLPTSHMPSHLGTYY
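His-tagged ERG Ets domain (1 uM in the protein solution; 300mM KCl, 50mM Tris-HCl, 1mM EDTA, 1mM DTT, pH 7.5) received compound, then a probe mix of 5 nM fluorescein-DNA and 100nM Texas-615-DNA. Fluorescence polarization was read for both dyes.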
The depositor's hits bear a star; i = inactive; ? = inconclusive; / = no result shown; ! = repeats disagree; [ ] = another dose, or the depositor's remark. Sampled rows, rich in hits. Any-hit rate of the full collection: about 2.2%. Unless noted, calls come from the whole dose curve; as a rule, active = well fitted curve in the direction sought with a large enough effect; inconclusive = small, poorly fitted or top-dose-only effect, or another doubt; inactive = no such curve, though single readings can be large; an effect the other way counts as inactive or inconclusive. Potency is the fitted concentration of half-maximal effect.

SMILES | aSyn yeast inh | Abeta rescue | FUS suppressor | Mito fusion act | TDP-43 yeast inh | ERG Ets-DNA blk
Cc1ccc(-c2cc(-c3nnc(SCC(=O)NC4CCCCC4)n3N)[nH]n2)cc1 | / | / | i | / | / | /
Cn1cc(C(=O)NCc2ccccc2Cl)c(=O)c2cc(S(=O)(=O)N3CCCCCC3)ccc21 | / | i | i | / | 0% | 2%
COc1ccc(F)cc1-c1cc(C(=O)Nc2ccc(C)c(NS(C)(=O)=O)c2)[nH]n1 | -6% | i | i | / | 0% | /
CC1CCN(c2ccc(C(=O)Nc3ccc4c(c3)OCO4)cc2[N+](=O)[O-])CC1 | 7% | i | i | ? | 22% | -14%
Cc1[nH]c2ccccc2c1SCCNC(=O)c1ccccc1F | / | 14µM* | i | / | 14µM* | 3%
OCc1ccc(-c2nn(Cc3ccccc3)c3ccccc23)o1 | 4µM* | i | i | 21µM*! | 4% | -8%
CN(C(=S)Oc1ccc(C(=O)Nc2ccccc2)cc1)c1ccccc1 | 0% | i | / | ? | 13µM* | 0%
COCc1ccccc1C1=CC(=O)C[C@H](c2ccc(F)cc2)C1 | 6% | i | i | 19% | ? | -6%
COc1ccccc1C1CCN(C(=O)c2ccc(C(C)(C)C)cc2)CC1 | -38% | i | i | -13% | 12% | 7%
Cc1cc(S(=O)(=O)N2CCN(c3ccccc3C)CC2)ccc1F | 3% | i[9.22 µM] | i | 11% | 13% | ?
COc1ccccc1CNC(=O)Cn1c(=O)nc(-c2ccccc2)c2ccccc21 | / | i | i | / | 14% | 2%
COc1ccc(OCC(=O)Nc2ccccc2N2CCCCC2)cc1 | 16% | i | i | -8% | 11µM* | -10%
COC(=O)C[C@H]1CC[C@@H]2[C@H](COc3ccc(NS(C)(=O)=O)cc3C(=O)N2C)O1 | / | / | i | / | / | /
O=C(COCc1cc(-c2cccs2)on1)Nc1cc(Cl)ccc1O | / | i | i | / | 6% | 3%
COc1nc2ccccc2nc1N1CCN(Cc2ccc3c(c2)OCO3)CC1 | 1% | i | i | 7% | 14µM* | -1%
COc1ccc(NC(=O)COC(=O)CCCN2C(=O)c3ccccc3C2=O)cc1Cl | 18% | i | / | -9% | 35µM* | -20%
Cc1c(Cl)cccc1NC(=S)NCCc1ccccn1 | 0% | i | i | -1% | 12% | 6%
C=CCNc1nc(Nc2ccc(OC)cc2)nc(OC)n1 | -15% | i | i | 0% | 20µM* | -6%
Cc1ccc(O)c(-c2cc3ccccc3[nH]2)c1 | -5% | i | i | 16% | 3.2µM* | -7%
CCOc1ccc(NC2=C(OC)C(=O)c3ccccc3C2=O)cc1 | -12% | i | i | 8% | 18µM* | -2%
O=C1N[C@@H](Cc2c[nH]c3ccccc23)COC(=O)[C@H](Cc2ccc(F)cc2)C/C=C\C[C@@H]1CC(=O)N(CCO)Cc1ccccc1 | 6% | i | 28µM* | / | 22% | -8%
CCc1ccc(Nc2ncnc3c2cnn3-c2cc(Cl)ccc2C)cc1 | / | i | i | / | 16% | 3%
CC(NC(=O)C12CC3CC(CC(C3)C1)C2)C(=O)NN=Cc1ccc([N+](=O)[O-])o1 (configuration not stated) | 1% | i | i | / | 14% | 2%
Oc1ccc(C2C[C@H]3CC[C@@H]2C3)cc1O (some centres not stated) | 3% | ? | i | 11% | 14µM* | -8%
Cc1cccc(OCc2nnc(SCC(=O)c3ccccc3)o2)c1 | 12% | i | i | -3% | 13µM* | 6%
SMILES | aSyn yeast inh | Abeta rescue | FUS suppressor | Mito fusion act | TDP-43 yeast inh | ERG Ets-DNA blk
O=C(COc1ccc(F)cc1)Nc1nc(-c2ccccn2)cs1 | -20% | i | i | 8% | -54% | -1%
COc1cccc(-c2cccc(-c3nc(C(=O)NCc4ccc(Oc5ccccc5)cc4)cc4c3[C@H](CCO)N(S(=O)C(C)(C)C)C4)c2)c1 (some centres not stated) | -27% | i | ? | / | ? | /
O=C(CSc1cc(Cl)ccc1Cl)Nc1ccc(N2CCOCC2)cc1 | 0% | i | i | ? | 16µM* | -11%
COCC(=O)N/N=C/c1ccc(Sc2nc3ccccc3s2)o1 | 13% | i | i | -6% | 28% | -9%
Cc1ccc(-n2nc(C(=O)Nc3ccc(C)c(F)c3)c3c4ccccc4n(C)c3c2=O)cc1 | / | i | i | / | 0% | 0%
O=C(O)c1ccc(Nc2ccc(Cl)c(Cl)c2)c([N+](=O)[O-])c1 | 2% | i | i | 14µM* | 19% | -2%
CCOC(=O)c1sc2ncn(CC(=O)Nc3cccc(C)c3)c(=O)c2c1C | / | i | i | / | 2% | -3%
CN(N=O)c1ccc(C=C2C=Cc3ccccc32)cc1 | 1% | i | / | / | 4% | /
O=C(/C=C/c1ccc2c(c1)OCO2)c1ccco1 | 10% | i | / | 6% | 16µM* | -1%
COCCCNc1ncnc2c1cnn2-c1ccc(C)cc1C | -7% | i | i | 4% | ? | /
Cc1csc2nc(-c3ccc(NS(=O)(=O)c4cccc(F)c4)cc3)cn12 | 14% | i | ? | / | ? | -1%
O=C1C(=Cc2cccc(Cl)c2)CCc2ccccc21 | -22% | i | i | / | 20µM* | /
CCC(C)C(NC(=O)C1CCC(C)CC1)C(=O)NCc1ccco1 (configuration not stated) | 0% | i | i | 35µM* | -2% | 2%
O=C(Nc1ccc(C(O)(C(F)(F)F)C(F)(F)F)cc1)c1c(F)cccc1F | / | / | i | / | / | /
COc1cccc(N/C(SCc2ccccc2C)=C(/C#N)C(=O)NCc2cccs2)c1 | 3% | i | / | -5% | 8% | 98%
O=S(=O)(c1cccc(F)c1)N1CCC(Oc2ccc(-n3cnnn3)cc2)CC1 | / | i | i | / | 17% | 1%
CC(=O)Oc1ccc(-c2csc(Nc3ccc(Cl)cn3)n2)cc1 | -13% | i | i | -17% | 13µM* | -3%
COc1cc(Cl)c(C)cc1NC(=O)c1cc(S(=O)(=O)N2CCCC2)ccc1F | / | i | i | / | 6% | 1%
OC[C@@H]1CC[C@@H](Cc2ccc(-c3ccccc3)cc2)O1 | 18µM* | i | i | / | 11µM* | -2%
O=[N+]([O-])c1cc(-c2nc(-c3ccccc3)no2)ccc1NC1CCCCC1 | / | i | i | / | 3% | -2%
